Reference: PubChem BioAssay AID1159580 (chemical genetic matrix, 2015)
About 2,000 (36%) of roughly 5,500 compounds were called active. Roughly 18% stayed inconclusive and do not appear here. Some of the results follow. A number with no mark means an inactive call. No stated cut-off is given here; in the data, active means normalized growth mostly below about 0.91 (no sharp cut-off); inconclusive means no clear call, values can overlap the other calls; inactive means mostly above about 0.92.

Experiment: chemical genetic growth profiling, strain panel (AID 1159580);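 further: tested at 20 µM; growth read once vehicle control cultures reached saturation at 30 °C; 1 = growth at the plate median or of vehicle wells; lower values mean less growth of the strain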
Details: S. cerevisiae deletion strains, growth OD
[1] = locus YAL040C, strain CLN3, hits give low values
[2] = locus YCL061C, strain MRC1 (second series), hits give low values
[3] = locus YDR363W, strain ESC2, hits give low values
[4] = locus YER002W, strain NOP16, hits give low values
[5] = locus YNL175C, strain NOP13, hits give low values
[6] = locus YNL197C, strain WHI3, hits give low values
[7] = locus YNL224C, strain SQS1, hits give low values
[8] = locus YOR083W, strain WHI5 (second series), hits give low values
[9] = locus YPL055C, strain LGE1, hits give low values

In the case of O=P(O)(O)C(Cl)(Cl)P(=O)(O)O, the normalized growth (locus YAL013W, strain DEP1, hits give low values) is reported as 1.01, the normalized growth [1] is reported as 0.972 and the normalized growth [2] is reported as 0.995. The normalized growth [3] was 1.04, the normalized growth [4] was 1.01 and the normalized growth (locus YJR075W, strain HOC1, hits give low values) was 1.03. It also gave a normalized growth (locus YMR263W, strain SAP30, hits give low values) of 1, a normalized growth [5] of 1 and a normalized growth [6] of 0.968. The normalized growth [7] was 1.02, the normalized growth [8] was 0.973 and the normalized growth [9] was 1.02.

For CC12NC(Cc3ccccc31)c1ccccc12 (stereo not given), the normalized growth [1] was 0.983, the normalized growth [2] was 0.984 and the normalized growth [3] was 1.04. For the same molecule, the normalized growth [4] was 1.01, the normalized growth (locus YGR078C, strain PAC10, hits give low values) was 0.992 and the normalized growth (locus YNL128W, strain TEP1, hits give low values) was 1.06. For the same molecule, the normalized growth (locus YNL153C, strain GIM3, hits give low values) was 0.997, the normalized growth [5] was 1 and the normalized growth [6] was 1.01. For the same molecule, the normalized growth [7] was 0.988, the normalized growth [8] was 1 and the normalized growth [9] was 1.01.

CC1(C)CC(=O)C=C(Sc2nc3ccccc3o2)C1 gave a normalized growth (locus YAR019C, strain CDC15, hits give low values) of 0.966, a normalized growth (locus YBL105C, strain PKC1, hits give low values) of 0.968 and a normalized growth (locus YBR135W, strain CKS1, hits give low values) of 0.955. It also gave a normalized growth (locus YBR136W, strain MEC1, hits give low values) of 0.965, a normalized growth (locus YBR160W, strain CDC28, hits give low values) of 0.962 and a normalized growth (locus YDL017W, strain CDC7, hits give low values) of 0.974. It also gave a normalized growth (locus YDL028C, strain MPS1, hits give low values) of 0.965, a normalized growth (locus YDL101C, strain DUN1, hits give low values) of 0.958 and a normalized growth (locus YDL108W, strain KIN28, hits give low values) of 0.961. It also gave a normalized growth (locus YDL132W, strain cdc53, hits give low values) of 0.947, a normalized growth (locus YDL214C, strain PRR2, hits give low values) of 0.933 and a normalized growth (locus YDR052C, strain DBF4, hits give low values) of 0.984. It also gave a normalized growth (locus YDR054C, strain cdc34, hits give low values) of 0.949, a normalized growth (locus YDR226W, strain ADK1, hits give low values) of 0.967 and a normalized growth (locus YDR477W, strain SNF1, hits give low values) of 0.949. The normalized growth (locus YER123W, strain YCK3, hits give low values) was 0.926, the normalized growth (locus YER133W, strain GLC7, hits give low values) was 0.979 and the normalized growth (locus YFL009W, strain cdc4, hits give low values) was 0.953. It also gave a normalized growth (locus YFL029C, strain CAK1, hits give low values) of 0.965, a normalized growth (locus YFR003C, strain YPI1, hits give low values) of 0.971 and a normalized growth (locus YFR019W, strain FAB1, hits give low values) of 0.941. The normalized growth (locus YFR028C, strain CDC14, hits give low values) was 0.957, the normalized growth (locus YGR040W, strain KSS1, hits give low values) was 0.945 and the normalized growth (locus YGR052W, strain FMP48, hits give low values) was 0.916. The normalized growth (locus YGR092W, strain DBF2, hits give low values) was 0.739, the normalized growth (locus YHR030C, strain SLT2, hits give low values) was 0.983 and the normalized growth (locus YHR079C, strain IRE1, hits give low values) was 0.955. It also gave a normalized growth (locus YHR082C, strain KSP1, hits give low values) of 0.992, a normalized growth (locus YHR205W, strain SCH9, hits give low values) of 0.861 and a normalized growth (locus YIL147C, strain SLN1, hits give low values) of 0.962. For the same molecule, the normalized growth (locus YJL095W, strain BCK1, hits give low values) was 0.837, the normalized growth (locus YJL128C, strain PBS2, hits give low values) was 0.924 and the normalized growth (locus YJL157C, strain FAR1, hits give low values) was 0.951. For the same molecule, the normalized growth (locus YJR016C, strain ILV3, hits give low values) was 0.952, the normalized growth (locus YJR066W, strain TOR1 (second series), hits give low values) was 0.875 and the normalized growth (locus YJR066W, strain TOR1, hits give low values) was 0.946. The normalized growth (locus YKL048C, strain ELM1, hits give low values) was 0.961, the normalized growth (locus YKL067W, strain YNK1, hits give low values) was 0.946 and the normalized growth (locus YKL101W, strain HSL1, hits give low values) was 0.925. The normalized growth (locus YKL193C, strain SDS22, hits give low values) was 0.953, the normalized growth (locus YKL203C, strain TOR2, hits give low values) was 0.99 and the normalized growth (locus YLR113W, strain HOG1, hits give low values) was 0.832 (active). It also gave a normalized growth (locus YLR133W, strain CKI1, hits give low values) of 0.938, a normalized growth (locus YLR403W, strain SFP1, hits give low values) of 0.901 and a normalized growth (locus YML070W, strain DAK1, hits give low values) of 0.927. The normalized growth (locus YMR001C, strain CDC5, hits give low values) was 0.961, the normalized growth (locus YMR205C, strain PFK2 (second series), hits give low values) was 0.948 and the normalized growth (locus YMR277W, strain FCP1, hits give low values) was 0.956. For the same molecule, the normalized growth (locus YNL006W, strain LST8, hits give low values) was 0.974, the normalized growth (locus YNL020C, strain ARK1, hits give low values) was 0.944 and the normalized growth (locus YNL161W, strain CBK1, hits give low values) was 0.967. The normalized growth (locus YNL183C, strain NPR1, hits give low values) was 0.951, the normalized growth (locus YNL207W, strain RIO2, hits give low values) was 0.948 and the normalized growth (locus YNL222W, strain SSU72, hits give low values) was 0.964. It also gave a normalized growth (locus YNL307C, strain MCK1 (second series), hits give low values) of 0.873, a normalized growth (locus YOL078W, strain AVO1, hits give low values) of 0.947 and a normalized growth (locus YOL136C, strain PFK27, hits give low values) of 0.907. The normalized growth (locus YOR061W, strain CKA2, hits give low values) was 0.955, the normalized growth (locus YOR119C, strain RIO1, hits give low values) was 1.01 and the normalized growth (locus YOR231W, strain MKK1, hits give low values) was 0.902. The normalized growth (locus YOR329C, strain SCD5, hits give low values) was 0.97, the normalized growth (locus YPL031C, strain PHO85, hits give low values) was 0.946 and the normalized growth (locus YPL153C, strain RAD53, hits give low values) was 0.949. The normalized growth (locus YPL204W, strain HRR25, hits give low values) was 0.935, the normalized growth (locus YPL209C, strain IPL1, hits give low values) was 0.965 and the normalized growth (locus YPL256C, strain CLN2, hits give low values) was 0.967. For the same molecule, the normalized growth (locus YPR025C, strain CCL1, hits give low values) was 0.968, the normalized growth (locus YPR106W, strain ISR1, hits give low values) was 0.964 and the normalized growth (locus YPR111W, strain DBF20, hits give low values) was 0.939. For the same molecule, the normalized growth (strain NNK1, hits give low values) was 0.961 and the normalized growth (strain TSCII, hits give low values) was 0.956.
